The text below walks through data of the supplement of paper PMC11732987, “Enantioselective OTUD7B fragment discovery through chemoproteomics screening and high-throughput optimisation” (Communications Chemistry, 2025).

Chain of UniProt P54252 (P54252 whole entry): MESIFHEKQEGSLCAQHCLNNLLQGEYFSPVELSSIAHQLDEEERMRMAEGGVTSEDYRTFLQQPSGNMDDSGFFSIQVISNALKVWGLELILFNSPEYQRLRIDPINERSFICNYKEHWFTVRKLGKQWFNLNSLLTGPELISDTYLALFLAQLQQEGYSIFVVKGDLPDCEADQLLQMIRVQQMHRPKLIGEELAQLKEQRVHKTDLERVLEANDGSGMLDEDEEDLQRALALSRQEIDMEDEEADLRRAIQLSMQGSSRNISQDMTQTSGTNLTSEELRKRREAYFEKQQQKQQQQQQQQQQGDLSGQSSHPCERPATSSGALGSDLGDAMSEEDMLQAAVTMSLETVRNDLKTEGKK
Chain of UniProt O00487 (O00487 whole entry): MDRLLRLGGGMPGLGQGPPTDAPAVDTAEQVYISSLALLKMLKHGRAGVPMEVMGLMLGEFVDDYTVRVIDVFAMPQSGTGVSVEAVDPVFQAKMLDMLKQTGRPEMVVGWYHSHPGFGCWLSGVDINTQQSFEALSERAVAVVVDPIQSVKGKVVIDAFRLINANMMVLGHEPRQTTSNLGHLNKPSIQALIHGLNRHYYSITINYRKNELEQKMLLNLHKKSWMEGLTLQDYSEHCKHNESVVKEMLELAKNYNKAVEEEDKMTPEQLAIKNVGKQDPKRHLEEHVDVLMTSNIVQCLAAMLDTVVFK
Chain of UniProt Q70EL1 (Q70EL1 whole entry): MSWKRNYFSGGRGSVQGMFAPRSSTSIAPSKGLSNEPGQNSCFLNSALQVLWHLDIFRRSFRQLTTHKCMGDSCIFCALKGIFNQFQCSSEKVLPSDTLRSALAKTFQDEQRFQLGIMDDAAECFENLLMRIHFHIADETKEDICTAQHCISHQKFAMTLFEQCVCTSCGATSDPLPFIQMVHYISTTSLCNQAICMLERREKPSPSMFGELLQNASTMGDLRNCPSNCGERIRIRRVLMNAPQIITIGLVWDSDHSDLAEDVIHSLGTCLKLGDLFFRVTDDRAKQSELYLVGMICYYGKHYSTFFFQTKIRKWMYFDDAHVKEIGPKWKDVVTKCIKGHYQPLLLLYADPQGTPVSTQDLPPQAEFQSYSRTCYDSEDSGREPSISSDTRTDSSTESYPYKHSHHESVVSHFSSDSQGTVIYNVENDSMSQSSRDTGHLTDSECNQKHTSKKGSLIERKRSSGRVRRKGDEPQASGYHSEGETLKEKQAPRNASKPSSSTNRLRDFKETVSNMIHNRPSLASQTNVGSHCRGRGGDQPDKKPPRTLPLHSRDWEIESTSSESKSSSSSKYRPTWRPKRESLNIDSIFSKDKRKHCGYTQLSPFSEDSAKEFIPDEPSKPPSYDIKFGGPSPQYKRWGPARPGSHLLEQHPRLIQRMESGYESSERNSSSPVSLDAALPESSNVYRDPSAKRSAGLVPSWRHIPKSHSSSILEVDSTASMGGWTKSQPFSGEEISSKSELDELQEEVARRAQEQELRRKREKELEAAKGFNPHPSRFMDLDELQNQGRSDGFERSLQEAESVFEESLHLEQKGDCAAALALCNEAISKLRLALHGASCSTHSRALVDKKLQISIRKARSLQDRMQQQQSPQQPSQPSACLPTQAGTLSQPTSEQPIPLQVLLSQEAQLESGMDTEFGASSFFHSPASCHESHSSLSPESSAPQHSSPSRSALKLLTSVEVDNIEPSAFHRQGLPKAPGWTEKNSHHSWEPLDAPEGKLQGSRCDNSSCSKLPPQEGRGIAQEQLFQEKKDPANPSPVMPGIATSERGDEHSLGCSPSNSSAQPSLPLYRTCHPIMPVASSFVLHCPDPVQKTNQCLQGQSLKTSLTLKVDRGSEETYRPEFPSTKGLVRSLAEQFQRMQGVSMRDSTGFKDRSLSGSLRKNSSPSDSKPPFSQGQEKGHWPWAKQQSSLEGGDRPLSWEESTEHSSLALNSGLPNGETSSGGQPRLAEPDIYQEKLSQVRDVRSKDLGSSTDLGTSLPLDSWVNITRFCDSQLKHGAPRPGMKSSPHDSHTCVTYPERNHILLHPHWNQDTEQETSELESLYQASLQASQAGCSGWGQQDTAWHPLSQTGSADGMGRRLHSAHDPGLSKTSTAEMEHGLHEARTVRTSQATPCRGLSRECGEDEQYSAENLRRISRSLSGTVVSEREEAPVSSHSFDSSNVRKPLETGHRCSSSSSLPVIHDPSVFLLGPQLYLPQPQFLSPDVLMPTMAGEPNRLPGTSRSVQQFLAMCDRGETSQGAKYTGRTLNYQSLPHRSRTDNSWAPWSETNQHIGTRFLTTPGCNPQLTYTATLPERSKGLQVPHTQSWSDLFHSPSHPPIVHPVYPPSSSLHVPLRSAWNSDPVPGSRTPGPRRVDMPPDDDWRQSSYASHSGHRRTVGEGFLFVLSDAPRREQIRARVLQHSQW
Chain of UniProt P51665 (P51665 whole entry): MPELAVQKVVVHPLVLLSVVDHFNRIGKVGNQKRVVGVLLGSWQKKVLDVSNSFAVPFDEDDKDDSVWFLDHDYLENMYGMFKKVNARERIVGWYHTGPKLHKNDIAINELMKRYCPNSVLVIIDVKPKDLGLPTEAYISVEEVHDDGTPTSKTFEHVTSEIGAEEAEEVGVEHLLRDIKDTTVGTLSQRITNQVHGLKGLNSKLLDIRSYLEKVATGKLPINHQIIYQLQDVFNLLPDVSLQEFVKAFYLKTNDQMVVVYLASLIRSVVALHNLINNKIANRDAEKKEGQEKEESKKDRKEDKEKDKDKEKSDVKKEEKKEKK
Chain of UniProt Q8TE49 (Q8TE49 whole entry): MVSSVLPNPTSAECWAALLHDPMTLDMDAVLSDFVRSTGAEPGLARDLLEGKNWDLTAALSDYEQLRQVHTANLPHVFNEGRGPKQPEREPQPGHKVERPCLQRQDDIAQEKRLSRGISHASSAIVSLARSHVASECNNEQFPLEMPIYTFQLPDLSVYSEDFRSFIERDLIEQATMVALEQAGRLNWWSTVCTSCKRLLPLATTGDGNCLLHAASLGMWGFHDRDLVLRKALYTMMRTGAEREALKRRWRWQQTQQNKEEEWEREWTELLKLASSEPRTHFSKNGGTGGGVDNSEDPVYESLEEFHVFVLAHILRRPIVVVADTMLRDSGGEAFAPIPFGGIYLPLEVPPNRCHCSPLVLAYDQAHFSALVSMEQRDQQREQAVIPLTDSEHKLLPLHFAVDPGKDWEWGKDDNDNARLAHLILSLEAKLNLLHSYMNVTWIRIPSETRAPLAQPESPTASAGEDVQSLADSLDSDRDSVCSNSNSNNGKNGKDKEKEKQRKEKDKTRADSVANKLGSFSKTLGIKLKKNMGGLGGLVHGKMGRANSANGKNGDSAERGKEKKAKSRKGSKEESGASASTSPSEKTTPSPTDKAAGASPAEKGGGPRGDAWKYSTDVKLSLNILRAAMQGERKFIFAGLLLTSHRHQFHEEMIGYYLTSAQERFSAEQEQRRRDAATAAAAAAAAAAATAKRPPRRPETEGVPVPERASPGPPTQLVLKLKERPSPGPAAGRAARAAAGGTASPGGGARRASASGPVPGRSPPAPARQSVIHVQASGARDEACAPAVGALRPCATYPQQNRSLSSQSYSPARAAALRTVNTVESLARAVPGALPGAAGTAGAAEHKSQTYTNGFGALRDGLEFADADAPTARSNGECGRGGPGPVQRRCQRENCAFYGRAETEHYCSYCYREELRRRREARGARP
Chain of UniProt O15372 (O15372 whole entry): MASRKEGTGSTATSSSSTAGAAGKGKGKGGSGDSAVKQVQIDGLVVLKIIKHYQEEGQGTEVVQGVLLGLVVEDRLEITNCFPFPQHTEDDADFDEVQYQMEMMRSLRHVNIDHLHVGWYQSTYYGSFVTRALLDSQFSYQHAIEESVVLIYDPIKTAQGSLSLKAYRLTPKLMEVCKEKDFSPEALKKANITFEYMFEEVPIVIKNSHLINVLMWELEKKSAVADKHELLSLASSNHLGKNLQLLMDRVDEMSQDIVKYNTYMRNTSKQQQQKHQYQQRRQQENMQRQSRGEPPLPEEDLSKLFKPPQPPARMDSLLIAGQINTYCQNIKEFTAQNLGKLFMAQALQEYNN
Chain of UniProt Q9UGI0 (Q9UGI0 whole entry): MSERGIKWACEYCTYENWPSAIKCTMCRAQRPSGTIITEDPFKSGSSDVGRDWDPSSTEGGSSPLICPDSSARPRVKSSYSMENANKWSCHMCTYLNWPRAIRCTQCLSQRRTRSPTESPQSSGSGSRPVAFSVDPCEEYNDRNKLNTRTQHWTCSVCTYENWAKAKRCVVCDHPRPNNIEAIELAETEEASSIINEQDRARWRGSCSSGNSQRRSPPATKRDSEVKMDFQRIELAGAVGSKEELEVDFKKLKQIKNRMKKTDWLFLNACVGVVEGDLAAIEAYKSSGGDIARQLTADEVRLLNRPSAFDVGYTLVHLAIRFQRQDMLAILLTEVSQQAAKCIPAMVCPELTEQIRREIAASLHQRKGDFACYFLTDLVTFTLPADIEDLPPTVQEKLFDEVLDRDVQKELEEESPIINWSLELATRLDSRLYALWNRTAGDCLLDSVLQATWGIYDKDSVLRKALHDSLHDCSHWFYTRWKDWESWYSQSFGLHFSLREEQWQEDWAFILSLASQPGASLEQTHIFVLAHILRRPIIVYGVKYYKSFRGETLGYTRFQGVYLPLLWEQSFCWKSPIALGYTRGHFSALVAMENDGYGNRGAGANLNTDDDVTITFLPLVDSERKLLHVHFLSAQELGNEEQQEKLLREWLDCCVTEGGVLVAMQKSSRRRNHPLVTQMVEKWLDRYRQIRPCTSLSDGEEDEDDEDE

Compound in one assay: OC1CN(Cc2sccc12)C(=O)CCl
Briefly: log2 ratio of Biotin-Ahx-Ub-VS probe labelling (compound/DMSO); higher = less target engagement, active = hit call of the paper (q ≤ 0.05, log2 ratio ≤ -1). The note with it: compound concentration: 50uM; treatment time: 3 h. As for the experimental part:
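Round 2 competitive ABPP in HEK293T lysate. Purified HTC-D2B compounds were tested at 50 and 200 µM for 3 h, followed by Biotin-Ahx-Ub-VS enrichment and diaPASEF LC-MS/MS. Values are the average log2 ratio (compound/DMSO) from an unpaired t-test (n=3 treated, n=26 DMSO).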
In the case of ATXN3 (UniProt P54252), the “log2 ratio of Biotin-Ahx-Ub-VS probe labelling” value (shortened to “log2 ratio”) is -0.216 (inactive).

Regarding USP34 (UniProt Q70CQ2), the “log2 ratio” value was -0.156 (inactive).

With USP54 (UniProt Q70EL1), the “log2 ratio” value is 0.561 (inactive).

Consider UniProt Q8TE49, for which the “log2 ratio” value was -1.87 (active).

In the case of UniProt Q9UGI0, the “log2 ratio” value was -0.451 (inactive).

With UniProt O00487, the “log2 ratio” value is 0.0337 (inactive).

Take PSMD7 (UniProt P51665): the “log2 ratio” value is -0.579 (inactive).

As to EIF3H (UniProt O15372), the “log2 ratio” value is -0.189 (inactive).

Still in this assay, the particulars now being: compound concentration: 200uM; treatment time: 3 h.
Turning to ATXN3 (UniProt P54252), the “log2 ratio” value is -0.0796 (inactive).

Take USP34 (UniProt Q70CQ2): the “log2 ratio” value is -0.0909 (inactive).

As for USP54 (UniProt Q70EL1), the “log2 ratio” value was -0.559 (inactive).

As for UniProt Q8TE49, the “log2 ratio” value was -2.68 (active).

As to UniProt Q9UGI0, the “log2 ratio” value is -1.5 (active).

As for UniProt O00487, the “log2 ratio” value was -0.128 (inactive).

In the case of PSMD7 (UniProt P51665), the “log2 ratio” value is 0.371 (inactive).

Turning to EIF3H (UniProt O15372), the “log2 ratio” value was -0.0524 (inactive).
